Results with a measured potency or affinity are listed apart. Inconclusive results are not listed. Activity calls are given as the source filed them.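 How the source made its calls: active means compound whose fitted half-maximal inhibition concentration is at most triple the top dose in every replicate run; inconclusive means runs disagree, or flat partial inhibition, or poor curve fit; inactive means every run inactive: flat, opposite effect, or too weak.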
biological target: Cyclin-dependent kinase 5 activator 1 (Homo sapiens) + Cyclin-dependent kinase 5 (Homo sapiens) (UniProt Q15078+Q00535); assay: human CDK5 activity blockade – biochemical, microfluidic mobility shift, dry powder, selectivity assay for GSK-3 alpha inhibitor project, dose response (AID 588430); conditions: CDK5-p25 kinase, Caliper mobility shift, peptide conversion; series mostly up to 35 µM
Sequence (Q00535 whole entry, looked up): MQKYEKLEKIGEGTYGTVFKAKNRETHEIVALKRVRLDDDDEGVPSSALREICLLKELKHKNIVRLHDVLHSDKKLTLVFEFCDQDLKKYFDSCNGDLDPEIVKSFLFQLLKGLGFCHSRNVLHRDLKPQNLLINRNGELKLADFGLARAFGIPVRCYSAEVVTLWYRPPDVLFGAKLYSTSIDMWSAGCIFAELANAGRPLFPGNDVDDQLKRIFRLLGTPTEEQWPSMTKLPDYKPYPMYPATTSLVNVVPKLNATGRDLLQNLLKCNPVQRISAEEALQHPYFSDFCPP
Sequence (Q15078 whole entry, looked up): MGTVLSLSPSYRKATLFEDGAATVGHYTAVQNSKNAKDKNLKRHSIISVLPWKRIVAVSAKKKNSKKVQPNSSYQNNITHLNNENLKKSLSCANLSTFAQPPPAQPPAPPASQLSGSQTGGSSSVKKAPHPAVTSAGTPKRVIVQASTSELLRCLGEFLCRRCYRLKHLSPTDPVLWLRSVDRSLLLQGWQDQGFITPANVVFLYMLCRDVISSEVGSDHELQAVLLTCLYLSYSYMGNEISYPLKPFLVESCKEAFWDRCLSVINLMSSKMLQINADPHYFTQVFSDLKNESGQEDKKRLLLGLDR

outcome, inactive:
c1ccc(-c2nc(NCCCn3ccnc3)c3ccccc3n2)cc1
Fc1ccc(CSc2nnc(-c3ccncc3)o2)cc1
Nc1nc(NCCCN2CCOCC2)nc(Nc2cccc(Cl)c2)c1[N+](=O)[O-]
CCOC(=O)c1ccc2ncc(C(=O)OCC)c(Nc3ccc(N4CCOCC4)cc3)c2c1
O=C(Nc1ccsc1C(=O)NC1CCCCC1)c1ccc(F)cc1
Nc1nonc1-n1nnc(C(=O)N/N=C/c2ccccc2Cl)c1CN1CCOCC1
COc1ccc(OC)c(/C=N/NC(=O)c2nnn(-c3nonc3N)c2-c2cccs2)c1
CN(C)Cc1c(C(=O)N/N=C/c2ccncc2)nnn1-c1nonc1N
